Source: PubChem BioAssay
Most compounds without a hit are left out; they make up all but 1.2% or so of the library.
Keap1-Nrf2 PPI – Keap1-Nrf2 (human) interaction inhibition. Q14145. Keap1 Kelch-Nrf2 peptide fluorescence polarization, 1536-well. inhibition, % at 9.4 µM. 340,000 tested, 0.15% active. AID 504523; in the data active = inhibition above about 12%; inconclusive = no clear call, values can overlap the other calls; inactive = below about 7.3%;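 note: human Keap1 Kelch domain with fluorescein labeled Nrf2 9mer peptide probe; 0% = neutral control wells and 100% = peptide positive control; higher means more block of Keap1 binding to Nrf2 peptide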
MEX-5 binding – C. elegans MEX-5 TCR-2 RNA binding activity; activity score (negative = inhibition of binding), % at 10 µM; AID 1832; MEX-5/FITC-TCR2 RNA binding, fluorescence polarization; active compounds read low; 300,000 tested, 0.38% active; Q9XUB2;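 active = inhibition past about -25% in most replicates, and total fluorescence under double the plate's negative control median, limit read from the data; inconclusive = replicates evenly split on the limit, or fluorescence at least double controls; inactive = too little inhibition in most replicates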;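 note: 0% = DMSO and -100% = 5 µM competing unlabeled TCR2 RNA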
Bcl-xL primary – blocks human Bcl-xL binding to Bim BH3 peptide; Q07817; GST-Bcl-xL / FITC-Bim BH3 peptide fluorescence polarization; inhibition, % at 10.9 µM; 320,000 tested, 0.7% active;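 active = inhibition above the mean of all tested compounds plus 3 SD, cutoff set per campaign, cut at about 30% in these data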;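 note: 0% = DMSO wells and 100% = unlabeled Bim-BH3 peptide competitor; inhibitors lower millipolarization by displacing the labeled peptide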
Target sequence (Q07817 whole entry, looked up): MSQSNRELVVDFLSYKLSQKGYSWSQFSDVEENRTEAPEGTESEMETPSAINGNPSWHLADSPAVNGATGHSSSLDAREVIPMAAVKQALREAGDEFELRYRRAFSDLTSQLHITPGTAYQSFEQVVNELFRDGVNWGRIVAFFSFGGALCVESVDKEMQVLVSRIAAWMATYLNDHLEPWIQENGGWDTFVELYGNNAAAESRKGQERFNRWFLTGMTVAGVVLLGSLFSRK
C-LANA FP – KSHV C-LANA DNA binding inhibition. MBP-C-LANA/FAM-LBS DNA binding, fluorescence polarization. AID 504423. inhibition, % at 9 µM. 340,000 tested, 0.078% active;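 active = highest replicate inhibition at or above 60% at 9 µM, even if other replicates fall short; inactive = all replicates below 60% inhibition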;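 note: 0% = neutral control wells and 100% = 4 µM acridine orange control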
eLon inh – E. coli protease La inhibition. purified E. coli Lon protease, fluorescence polarization. 360,000 tested, 0.42% active. inhibition, % at 7.94 µM; in the data active = inhibition above about 13%, passing the limit was not always enough;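 note: 0% = enzyme with probe and DMSO and 100% = no enzyme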
GLD-1 TGE inh – GLD-1-TGE RNA interaction inhibition (C. elegans); Q17339; 320,000 tested, 0.44% active; purified GLD-1 + fluorescein TGE RNA, fluorescence polarization; AID 2280; inhibition, % at 5.96 µM;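 active = percent inhibition above a per-plate cutoff, the plate mean of test compounds plus 3 SD, cut at about 30% in these data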;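 note: 0% = DMSO wells with GLD-1 and probe and 100% = wells lacking GLD-1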
E coli Lon conf – E. coli Lon inhibition confirmation; 1,400 tested, 31% active; purified E. coli Lon, fluorescence polarization; AID 602230; shares compounds with eLon inh; inhibition, % at 7.94 µM; in the data active = inhibition above about 16%;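 note: 0% = enzyme with probe and DMSO and 100% = no enzyme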
* marks the source's active call; other numbers are inactive results; u = inconclusive; x = not tested or not shown; + = active, no number.

SMILES	Keap1-Nrf2 PPI	MEX-5 binding	Bcl-xL primary	C-LANA FP	eLon inh	GLD-1 TGE inh	E coli Lon conf
COc1ccc(CN2CCNC(=O)C2CC(=O)NCc2csc(C)n2)c(F)c1 (stereo not given)	-7	-1	18	3	19*	14	4
CCC(C)C(NC(N)=O)C(=O)Nc1ccc(C(=O)OC)cc1 (stereo not given)	-1	0	1	-1	1	1	x
CCCCc1nc(NCCNC(=O)c2ccccc2)c(C#N)c2c1CSC(C)(C)C2	-9	3	28	0	12*	8	-1
Cc1cc(C)n(CC(=O)NNC(=O)c2ccc(S(C)(=O)=O)cc2)n1	-1	x	x	0	10	-5	x
O=C(CSCc1cc(=O)n2ccsc2n1)Nc1ccc(F)cc1	-2	-1	2	4	66*	1	3
COc1cccc(Nc2nc3cc(C)ccc3cc2C)c1	x	x	x	x	2	x	x
Clc1ccc2nc(-c3ccccc3)c(Cc3ccsc3)n2c1	x	x	x	x	18*	x	12
COc1cc(C2CC(=O)C3=C(C2)Nc2ncnn2C3c2cccs2)cc(OC)c1OC (stereo not given)	x	0	1	x	-10	-2	x
COc1cc2ccc(=O)oc2cc1OCC(O)C(C)(C)O (stereo not given)	-7	-2	1	-1	-1	9	x
Cc1cc(C)n2nc(SCc3cc(=O)oc4ccc5ccccc5c34)nc2n1	-2	4	20	6	14*	13	-12
Cc1ccccc1OCC(=O)O/N=C(\N)c1ccncc1	-5	-2	-2	1	-5	-7	x
CC(=O)Nc1ccc(Nc2ccc3c4c(cc(=O)n3C)-c3ccccc3C(=O)c24)cc1	2	-5	61*	1	33*	28	52*
O=C(CCCOC(=O)c1ccc(O)cc1O)c1ccc(Br)cc1	-4	x	x	1	20*	x	-10
O=C(CN1CCc2ccccc21)NC(=O)NCc1ccccc1	-1	0	7	-2	6	-9	x
Cc1ccc(S(=O)(=O)N2CCCCC2CCNC(=O)C(=O)NCc2ccccc2)cc1 (stereo not given)	0	1	5	1	-11	1	x
COc1ccccc1NC(=O)c1cnc(SCC(=O)NCC2CCCO2)n(C)c1=O (stereo not given)	-3	6	-3	0	-10	3	x
C[C@H]1CN([C@@H](C)CO)C(=O)c2cc(-c3cccc(F)c3)cnc2O[C@H]1CN(C)C(=O)c1cnccn1	x	x	x	x	-2	x	x
c1ccc(CSc2nnnn2-c2ccc3c(c2)OCCO3)nc1	-6	-1	-4	3	30*	1	-4
CCC(=O)NC(c1cccs1)c1ccc2cccnc2c1O (stereo not given)	1	-3	5	1	21*	-7	1
C(=N\NC1=Nc2cccc3cccc1c23)/c1ccccn1	-20	-4	x	0	-43	x	x
CCCNC(=S)Nc1ccc2nc(-c3ccccn3)c(-c3ccccn3)nc2c1	-6	-7	16	2	19*	13	-3
CC1(C)Cc2c(c(-c3ccco3)[nH]c(=O)c2C#N)CS1	0	-23	110*	7	34*	94*	29*
CCCCNC(=O)C1(C)CCN1C(=O)Cc1cccc2ccccc12 (stereo not given)	x	x	x	x	-4	x	x
O=C(CN1CCCc2ccccc21)NC(=O)NCc1ccco1	-2	1	10	0	53*	6	-3
Cc1ccc(NC(=O)N(Cc2ccc3c(c2)OCO3)Cc2cc3cc4c(cc3[nH]c2=O)OCCO4)cc1	-3	0	5	1	15*	0	5
SMILES	Keap1-Nrf2 PPI	MEX-5 binding	Bcl-xL primary	C-LANA FP	eLon inh	GLD-1 TGE inh	E coli Lon conf
COc1cc(S(=O)(=O)NC2CCCC2)ccc1-n1cnnn1	-1	1	6	-2	22*	9	-7
O=C(N=Nc1c(O)[nH]c2ccccc12)Nc1ccccc1	-6	x	x	-2	-7	x	x
Cc1c(C(=O)N2CCN(S(=O)(=O)c3ccccc3)CC2)oc2ccc(Br)cc12	-3	x	x	2	35*	2	-31
Cc1nn(-c2ccccc2)c2nc(-c3ccco3)cc(C(=O)O)c12	4	-9	13	14	4	1	x
Cc1ccc(NC(=O)CSCC(=O)NCCc2ccccc2)c(C)c1	-3	x	8	0	4	0	x
O=C(c1cc2ccccc2o1)N1CCN(S(=O)(=O)c2ccccc2)CC1	-5	x	x	0	19*	x	-7
CN(C)CCN[C@H]1CCC2C3CC=C4C[C@@H](O)CC[C@]4(C)C3CC[C@@]21C (stereo not given in full)	-2	x	x	0	4	1	x
COc1cc(C(=O)N/N=C/c2sc(N3CCOCC3)nc2-c2ccccc2)cc(OC)c1OC	-1	5	3	3	17*	2	7
O=C1CC(C(=O)Nc2ccc(O)c(C(=O)O)c2)C(c2ccccc2)O1 (stereo not given)	-4	-4	3	3	1	0	x
COCCn1nc2cc(C(=O)NCc3cc(C(F)(F)F)cc(C(F)(F)F)c3)ccc2c1OC	-8	0	3	1	21*	1	-8
CCc1cccc(CC)c1N1C(=O)C2=C(SCCCS2)C1=O	x	x	x	x	180*	x	160*
CCN1C(=O)c2ccccc2S(=O)c2ccc(C(=O)N3CCCCCC3)cc21 (stereo not given)	-1	3	-1	1	45*	-7	-52
N#CC(C#N)=C1C=C2C=C(N3CCCCCC3)CCC2CC1 (stereo not given)	-260	u	x	-14	151*	x	-95
COc1ccc(CC2(CO)CCN(Cc3cc4ccccc4o3)CC2)cc1	-1	-2	4	1	-11	4	x
Cn1cc([N+](=O)[O-])c(C(=O)Nc2ccn(C34CC5CC(CC(C5)C3)C4)n2)n1	-7	0	-7	1	31*	3	-11
CCOc1ccccc1/C=N/NC(=O)c1nnn(-c2nonc2N)c1CN1CCCCCC1	0	1	-4	2	3	6	x
O=C(NCCS(=O)(=O)N1CCCC1)c1ccccc1	-3	-1	6	-3	15	-7	x
COc1ccc(C(=O)NNC2=CC(=O)CC(C)(C)C2)cc1OC	-3	-11	1	3	17*	3	1
Cc1cc(Br)cn2c(Cc3ccsc3)c(-c3ccccc3)nc12	x	x	x	x	24*	x	3
CCC/C(=N/NC(=O)c1nnn(-c2nonc2N)c1CN1CCCCC1)c1ccccc1	-6	0	2	-3	13*	2	-15
